Experimental data as given in PubChem BioAssay AID1159580 (chemical genetic matrix, 2015).
Out of some 5,500 compounds screened, about 2,000 (36%) were called active. About 18% were inconclusive and are not listed. No stated cut-off is given here; in the data, active means normalized growth mostly below about 0.91 (no sharp cut-off); inconclusive means no clear call, values can overlap the other calls; inactive means mostly above about 0.92. This is one part of the list.

Test: chemical genetic growth profiling, strain panel (AID 1159580);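 further: tested at 20 µM; growth read once vehicle control cultures reached saturation at 30 °C; 1 = growth at the plate median or of vehicle wells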
Conditions: S. cerevisiae deletion strains, growth OD

Measured: normalized growth

C=CCCCCCCCCCCCC(O)CC(O)CO (centres undefined) (tested in a mixture with another compound)
inactive: locus YKL068W, stronger effect = lower value 1 | locus YOL012C, strain htz1 1.15
active: locus YBR021W, strain FUR4, stronger effect = lower value 0.426 | locus YBR229C, strain ROT2, stronger effect = lower value 0.531 | locus YCL029C, strain bik1, stronger effect = lower value 0.253 | locus YDL035C, strain GPR1, stronger effect = lower value 0.359 | locus YDL074C, strain BRE1, stronger effect = lower value 0.208 | locus YDL101C, strain DUN1, stronger effect = lower value 0.242 | locus YDL185W, strain tfp1, stronger effect = lower value 0.611 | locus YDL192W, strain arf1, stronger effect = lower value 0.231 | locus YDR101C, strain arx1, stronger effect = lower value 0.471 | locus YDR150W, strain NUM1, stronger effect = lower value 0.637 | locus YDR162C, strain NBP2, stronger effect = lower value 0.281 | locus YDR318W, strain mcm21, stronger effect = lower value 0.224 | locus YDR388W, stronger effect = lower value 0.496 | locus YDR502C, strain sam2, stronger effect = lower value 0.347 | locus YEL061C, strain CIN8, stronger effect = lower value 0.177 | locus YER110C, stronger effect = lower value 0.27 | locus YER155C, strain BEM2, stronger effect = lower value 0.0936 | locus YER167W, strain BCK2, stronger effect = lower value 0.276 | locus YGL078C, strain dbp3, stronger effect = lower value 0.465 | locus YGL086W, strain mad1, stronger effect = lower value 0.145 | locus YGL248W, strain PDE1, stronger effect = lower value 0.165 | locus YGR135W, strain pre9, stronger effect = lower value 0.335 | locus YGR252W, strain gcn5, stronger effect = lower value 0.407 | locus YHR030C, strain SLT2, stronger effect = lower value 0.21 | locus YHR079C, strain IRE1 (second series), stronger effect = lower value 0.253 | locus YHR094C, strain hxt1, stronger effect = lower value 0.198 | locus YHR129C, strain ARP1, stronger effect = lower value 0.248 | locus YHR200W, strain rpn10, stronger effect = lower value 0.328 | locus YIL066C, strain RNR3, stronger effect = lower value 0.217 | locus YIL073C, strain SPO22, stronger effect = lower value 0.544 | locus YIL125W, strain kgd1, stronger effect = lower value 0.288 | locus YIR030C, strain dcg1, stronger effect = lower value 0.341 | locus YJL095W, strain BCK1, stronger effect = lower value 0.139 | locus YJL134W, strain LCB3, stronger effect = lower value 0.273 | locus YJL168C, strain set2, stronger effect = lower value 0.521 | locus YJL187C, strain SWE1 (second series), stronger effect = lower value 0.386 | locus YKL009W, strain mrt4, stronger effect = lower value 0.274 | locus YKL085W, strain MDH1 (second series), stronger effect = lower value 0.343 | locus YKL085W, strain MDH1, stronger effect = lower value 0.343 | locus YKR001C, strain vps1, stronger effect = lower value 0.123 | locus YLR039C, strain RIC1, stronger effect = lower value 0.46 | locus YLR058C, strain SHM2, stronger effect = lower value 0.301 | locus YLR102C, strain apc9, stronger effect = lower value 0.225 | locus YLR262C, strain YPT6, stronger effect = lower value 0.355 | locus YLR268W, strain sec22, stronger effect = lower value 0.308 | locus YLR330W, strain CHS5, stronger effect = lower value 0.097 | locus YLR371W, strain rom2, stronger effect = lower value 0.204 | locus YLR418C, strain cdc73, stronger effect = lower value 0.186 | locus YML016C, strain PPZ1, stronger effect = lower value 0.218 | locus YML032C, strain rad52, stronger effect = lower value 0.201 | locus YML124C, strain tub3, stronger effect = lower value 0.503 | locus YMR078C, strain ctf18, stronger effect = lower value 0.125 | locus YMR223W, strain ubp8, stronger effect = lower value 0.159 | locus YMR263W, strain SAP30, stronger effect = lower value 0.32 | locus YMR307W, strain GAS1, stronger effect = lower value 0.241 | locus YNL067W, strain RPL9B, stronger effect = lower value 0.56 | locus YNL153C, strain GIM3, stronger effect = lower value 0.365 | locus YNL233W, strain BNI4, stronger effect = lower value 0.141 | locus YNL250W, strain rad50, stronger effect = lower value 0.734 | locus YNL271C, strain bni1, stronger effect = lower value 0.526 | locus YNL298W, strain CLA4, stronger effect = lower value 0.384 | locus YNL307C, strain MCK1, stronger effect = lower value 0.0684 | locus YNR052C, strain pop2, stronger effect = lower value 0.426 | locus YOL006C, strain TOP1, stronger effect = lower value 0.149 | locus YOL147C, strain pex11, stronger effect = lower value 0.104 | locus YOR061W, strain CKA2, stronger effect = lower value 0.0632 | locus YOR069W, strain VPS5, stronger effect = lower value 0.559 | locus YOR136W, strain idh2, stronger effect = lower value 0.136 | locus YOR144C, strain elg1, stronger effect = lower value 0.236 | locus YOR184W, strain ser1, stronger effect = lower value 0.129 | locus YOR316C, strain cot1, stronger effect = lower value 0.354 | locus YPL241C, strain CIN2, stronger effect = lower value 0.114 | locus YPR119W, strain clb2, stronger effect = lower value 0.148 | locus YPR141C, strain kar3, stronger effect = lower value 0.824 | locus YPR163C, strain tif3, stronger effect = lower value 0.205 | locus YPR167C, strain met16, stronger effect = lower value 0.203 | strain wtn01, stronger effect = lower value 0.337
